Data: PubChem BioAssay (Tox21)
Values joined by “and” are separate entries in the source; they are usually repeats but may differ in a detail not shown here. Equal entries are not always repeated. Records with an inconclusive call do not appear. The source holds several records for some structures; these can differ, active in one and inactive in another. Active and inactive are the calls of the source. Unless noted, calls follow the shape of the full dose curve.

Assays:
[1] = qHTS assay to identify small molecule antagonists of the vitamin D receptor (VDR) signaling pathway - cell viability counter screen (AID 743225; active = well fitted curve in the direction sought with a large enough effect in the repeat runs; an effect the other way counts as inactive or inconclusive; also: % is scaled to controls: 0 for no effect and ±100 for the full control effect; nearly all actives have a fitted effect of over 50% in size)
In short: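 Same-well multiplex: following 16 h treatment of HEK 293T cells carrying a UAS-driven beta-lactamase reporter with compound and agonist (3 nM final), and a 2 h FRET substrate step, CellTiter-Glo was added and luminescence read after 30 min.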

[2] = qHTS assay to identify small molecule agonists of the NFkB signaling pathway (AID 1159509; active = well fitted curve in the direction sought with a large enough effect in the signal ratio in the repeat runs, not every such curve was filed as active; the % refers to the signal ratio; also: series mostly up to about 61 µM; % is scaled to controls: 0 for no effect and ±100 for the full control effect)
In short: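 Readout: FRET fluorescence, 405 nm excitation, 460/530 nm emission; beta-lactamase expression disrupts FRET. Cells: ME-180 stably carrying NF-kB-driven bla reporter. Compound exposure 5 hr, 37 C, 5% CO2.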

[3] = qHTS assay to identify small molecule agonists of the NFkB signaling pathway - cell viability counter screen (AID 1159515); also: series mostly up to about 61 µM; % is scaled to controls: 0 for no effect and ±100 for the full control effect; nearly all actives have a fitted effect of over 55% in size
In short: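 Plate 2,000 NFkB-bla ME-180 cells/well; incubate overnight. Add compounds, 5 hr at 37 C. Add FRET substrate, 1.5 hr RT. Add CellTiter-Glo, 30 min RT; read luminescence.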

[4] = qHTS assay to identify small molecule agonists of the endoplasmic reticulum stress response signaling pathway (AID 1159516; active = well fitted activation curve with a large enough effect in the signal ratio in the repeat runs, not every such curve was filed as active; the % refers to the signal ratio; also: % is scaled to controls: 0 for no effect and ±100 for the full control effect)
In short: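 Beta-lactamase expression from the ER stress response element in HeLa reporter cells is quantified with the LiveBLAzer B/G FRET substrate, read at 405 nm excitation after 2 hr at room temperature, following 5 hr compound treatment at 37 C.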

[5] = qHTS assay to identify small molecule agonists of the endoplasmic reticulum stress response signaling pathway - cell viability counter screen (AID 1159517); also: series mostly up to about 61 µM; % is scaled to controls: 0 for no effect and ±100 for the full control effect; nearly all actives have a fitted effect of over 50% in size
In short: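 Steps: seed 1,500 ESRE-bla HeLa cells per well; incubate overnight at 37 C, 5% CO2; add compounds in DMSO for 5 hr; run FRET substrate 2 hr RT; add CellTiter-Glo, wait 30 min, read luminescence.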

[6] = qHTS assay to identify small molecule antagonists of the retinoid-related orphan receptor gamma (ROR-gamma) signaling pathway - cell viability counter screen (AID 1159520; active = well fitted curve in the direction sought with a large enough effect in the repeat runs; an effect the other way counts as inactive or inconclusive; also: % is scaled to controls: 0 for no effect and ±100 for the full control effect; nearly all actives have a fitted effect of over 50% in size)
In short: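 Tet-on ROR gamma CHO cells were given compounds for 2 hr, then doxycycline hyclate at 1 uM final, and incubated 16 hr at 37 C. Viability was measured as ATP content by CellTiter-Glo luminescence.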

[7] = target: Nuclear receptor ROR-gamma (Homo sapiens) (UniProt P51449); experiment: qHTS assay to identify small molecule antagonists of the retinoid-related orphan receptor gamma (ROR-gamma) signaling pathway (AID 1159521; active = well fitted curve in the direction sought with a large enough effect in the repeat runs; an effect the other way counts as inactive or inconclusive; also: nearly all actives have a fitted effect of over 50% in size; also: potency is read from the fitted curve at half-maximal effect;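 as to activity change, negative = inhibition: CHO cells with doxycycline inducible ROR-gamma driving an RORE luciferase reporter; top concentration of the series differs between compounds; % is scaled to controls: 0 for no effect and ±100 for the full control effect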)
In short: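 Inducible-expression reporter assay: doxycycline (1 uM final) switched on RORγ in CHO cells bearing a ROR response element-luciferase construct, with test compounds present from 2 h beforehand. Decreased luminescence after 16 h defined antagonist activity.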

[8] = qHTS assay to identify small molecule agonists of the AP-1 signaling pathway - cell viability counter screen (AID 1159525); also: nearly all actives have a fitted effect of over 55% in size; also: potency is read from the fitted curve at half-maximal effect
In short: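 Same-well cytotoxicity counter screen of the Tox21 10K library in ME-180 cells. The readout is ATP-dependent luminescence after 5 h compound treatment. Data are normalised to DMSO and tetra n-octyl ammonium bromide controls.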

[9] = qHTS assay to identify small molecule agonists of the AP-1 signaling pathway (AID 1159526); also: % is scaled to controls: 0 for no effect and ±100 for the full control effect
[10] = qHTS assay to identify small molecule agonists of the vitamin D receptor (VDR) signaling pathway - cell viability counter screen (AID 743224; active = well fitted curve in the direction sought with a large enough effect in the repeat runs; an effect the other way counts as inactive or inconclusive; also: nearly all actives have a fitted effect of over 50% in size; also: potency is read from the fitted curve at half-maximal effect)
In short: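 In parallel with the bla FRET readout, cytotoxicity toward VDR-bla cells after 16 h compound exposure was assessed by CellTiter-Glo, with luminescence recorded after a 30 min room-temperature incubation.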

CO/N=C(/C(=O)N[C@@H]1C(=O)N2C(C(=O)OCOC(=O)C(C)(C)C)=C(C)CS[C@H]12)c1csc(N)n1
inactive: Potency [1] | outcome [2] | outcome [3] | outcome [4] | outcome [5] | outcome [6] | Potency [7] | Potency [8] | outcome [9]

CC(C)(C)c1ccc(O)c(O)c1
active: Potency [10] 25.4 µM | Potency [7] 25.2 µM and 27.3 µM
inactive: outcome [2] | outcome [3] | outcome [4] | outcome [5] | outcome [6] | Potency [8]

CCOC(C)(C)C
inactive: Potency [1] | outcome [2] | outcome [3] | outcome [4] | outcome [5] | outcome [6] | Potency [7] | Potency [8] | outcome [9]

c1ccc(CC2=NCCN2)cc1
inactive: Potency [1] | outcome [2] | outcome [3] | outcome [4] | outcome [5] | outcome [6] | Potency [7] | Potency [8] | outcome [9]

COc1c(N2C[C@@H]3CCCN[C@@H]3C2)c(F)cc2c(=O)c(C(=O)O)cn(C3CC3)c12
inactive: outcome [2] | outcome [3] | outcome [4] | outcome [5] | Potency [7] | Potency [8] | outcome [9]

COC(=O)C1=C(C)NC(C)=C(C(=O)OC)C1c1ccccc1[N+](=O)[O-]
39 µM (active) and inactive: Potency [10]
inactive: Potency [1] | outcome [2] | outcome [3] | outcome [4] | outcome [5] | outcome [6] | outcome [9]
49 µM (active) and inactive: Potency [8]

CCC(C)S (centres undefined)
inactive: viability change, negative = cytotoxic [1] 1.2% [at 3.11 µM] | activation [2] 0.0323% [at 3.11 µM] | activity, negative = cytotoxic [3] 6.58% [at 3.12 µM] | activation [4] 2.07% [at 3.11 µM] | activity change, negative = cytotoxicity [5] 12.1% [at 3.11 µM] | activity, negative = cytotoxicity [6] -0.272% [at 3.27 µM] | activity change, negative = inhibition [7] 4.64% [at 3.27 µM] | viability change, negative = cytotoxic [8] 5.51% [at 2.72 µM] | activation [9] -2.17% [at 2.72 µM]

CCCC(=O)O[C@]1(C(=O)CO)CC[C@H]2[C@@H]3CCC4=CC(=O)CC[C@]4(C)[C@H]3[C@@H](O)C[C@@]21C
inactive: Potency [1] | outcome [2] | outcome [3] | outcome [4] | outcome [5] | outcome [6] | Potency [7] | Potency [8] | outcome [9]
